Test results taken from PubChem BioAssay AID1135 (Sanford-Burnham Center for Chemical Genomics, 2008).
Hit rate of the full screen: of about 200,000 compounds, about 65 (0.03%) were called active. This is one part of a sample in which actives are shown more often than they occur.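 How the source made its calls: active means over 50% inhibition of tissue-nonspecific alkaline phosphatase at 20 µM in the single-dose screen; inactive means the rest.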

These compounds were tested against Alkaline phosphatase, tissue-nonspecific isozyme (Homo sapiens) (UniProt P05186) (assay: human TNAP enzyme inhibitors, primary screen, biochemical, luminescent, high phosphate acceptor level, uHTS (AID 1135;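 further: plate controls were DMSO wells for no effect and EDTA-quenched wells as full inhibition for full effect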)). Conditions: purified TNAP, CDP-star luminescence, 1 M DEA; at 20 µM; hits give high values.
Sequence of Alkaline phosphatase, tissue-nonspecific isozyme (Homo sapiens) (P05186 whole entry, looked up): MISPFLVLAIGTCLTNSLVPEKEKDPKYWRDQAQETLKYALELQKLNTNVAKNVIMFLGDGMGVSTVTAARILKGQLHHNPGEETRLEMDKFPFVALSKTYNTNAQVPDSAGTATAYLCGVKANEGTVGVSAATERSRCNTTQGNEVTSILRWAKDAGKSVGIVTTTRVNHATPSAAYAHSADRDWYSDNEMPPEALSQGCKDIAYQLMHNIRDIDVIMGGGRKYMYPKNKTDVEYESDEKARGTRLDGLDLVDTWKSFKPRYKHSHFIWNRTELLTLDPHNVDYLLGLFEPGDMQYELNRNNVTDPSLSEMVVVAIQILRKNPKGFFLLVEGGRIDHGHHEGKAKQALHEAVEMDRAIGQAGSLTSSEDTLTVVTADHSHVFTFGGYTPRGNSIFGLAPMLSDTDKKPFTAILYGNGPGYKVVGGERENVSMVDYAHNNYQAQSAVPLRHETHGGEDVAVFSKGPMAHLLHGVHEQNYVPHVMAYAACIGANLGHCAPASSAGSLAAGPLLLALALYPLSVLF

inhibition, inactive:
O=C(CC1SC(=Nc2ccccc2)N(Cc2ccccn2)C1=O)Nc1cccc(Cl)c1 (stereo unspecified) 3%
O=C(Oc1c(-c2ccco2)oc2ccccc2c1=O)c1cccnc1 -3.4%
CCOCCCNC(=O)C(NC(=O)Cc1c[nH]c2ccccc12)c1ccc(OC)cc1 (stereo unspecified) 2.4%
CSCCC(NC(=O)c1cc([N+](=O)[O-])cc([N+](=O)[O-])c1)c1nc2ccccc2[nH]1 (stereo unspecified) -6.8%
Cc1ccc(CN2CCN(/N=C/c3ccco3)CC2)c(C)c1 -2%
Cc1ccc(CSCC(N)C(=O)O)cc1 (stereo unspecified) 0.6%
C=CCn1c(SCCOc2ccc(OC)cc2)nnc1C(NC(=O)c1ccc(OC)cc1)C(C)C (stereo unspecified) -3.4%
COc1cccc(NC(=S)N(Cc2ccc(C)cc2)Cc2ccccn2)c1 -3.4%
COC(=O)C(C(=O)Nc1cccc(Cl)c1C)C1CCCC1 (stereo unspecified) -6.6%
COc1cc(/C=C/C(=O)O)cc(S(=O)(=O)Nc2ccccc2SC)c1OC 6.4%
O=C(O)c1ccc(NS(=O)(=O)c2ccc3c(c2)C(=O)c2cc(S(=O)(=O)Nc4ccc(C(=O)O)cc4)ccc2-3)cc1 2.8%
CC(=O)Nc1ccc(Nc2c3ccccc3nc3ccccc23)cc1 2.2%
CC/C(O)=C1\C(=O)CC(C)(C)CC1=NCCc1nc2ccccc2[nH]1 -0.3%
Cc1ccc(S(=O)(=O)N(C)C)cc1NC(=O)COC(=O)C1COc2ccccc2O1 (stereo unspecified) -3.2%
CCN(C(=O)CSc1nc2ccccc2n1CC)C1CCS(=O)(=O)C1 (stereo unspecified) -1.3%
CC(C)Oc1ccc(Cc2n[nH]c(=S)n2Cc2ccccc2)cc1Cl -3.4%
O=C(COc1ccc(Cl)cc1)NCc1nnc(SCC(=O)NCC2CCCO2)o1 (stereo unspecified) -2.4%
CN(C)c1nccc(NCc2ccccc2)c1C#N 0.6%
CN(C)c1ccc(/C=N/Nc2cc(N3CCOCC3)nc(N3CCOCC3)n2)cc1 -5.4%
C[C@@H](O)c1nc2ccccc2n1N -1.1%
COc1ccc(CCc2nnc(CCC(=O)NCc3cnn(-c4ccccc4C)c3)o2)cc1 1.5%
Oc1ccc(/C=N/N(Cc2ccccc2)c2ccccc2)cc1 -6.2%
c1ccc2c(NC3C4CC5CC(C4)CC3C5)nc(N3CCOCC3)nc2c1 (stereo unspecified) -4.8%
COc1ccc(C)cc1NC(=O)C(Sc1ccccc1)c1ccccc1 (stereo unspecified) -3%
O=[N+]([O-])c1ccc(N/N=C2/CCCCC2c2ccccn2)c([N+](=O)[O-])c1 (stereo unspecified) 4%
CN1CCN(C(=O)/C(=C\c2ccc3c(c2)OCO3)NC(=O)c2cccs2)CC1 -3.5%
CC(CCc1ccccc1)NCC(O)c1cccc([N+](=O)[O-])c1 (stereo unspecified) -4.1%
Cc1cccc(N2CCN(c3ccc(NC(=O)/C=C\C(=O)O)cc3)CC2)c1 -4.5%
CC(C)(C)C(=O)N1CCC[C@@]1(CO)C(=O)O 1.3%
O=C(CCc1ccc(S(=O)(=O)N2CCOCC2)cc1)NN=C1CCCCCCC1 -2%
O=C(NNC1CC(=O)N(c2cccc(Cl)c2)C1=O)c1cccnc1 (stereo unspecified) -3.4%
COc1cccc(C(=O)Oc2cc(C)[nH]c(=O)c2[N+](=O)[O-])c1 -4.1%
CCC(=O)Nc1c(C)n[nH]c1C -6.7%
CC(=O)c1sc(N/N=C/c2ccc(C(C)C)cc2)nc1C 13.5%
Cc1no[n+]([O-])c1COc1ccccc1/C=C1\NC(=S)NC1=O 0.1%
O=C(Nc1ccc(N2CCOCC2)cc1)c1ccc(-c2ccccc2[N+](=O)[O-])o1 0.3%
Nc1nnnn1CC(=O)N/N=C/c1ccc(-c2cccc(Cl)c2)o1 -2.3%
Cc1cccc(NC(=O)c2ccc3nsnc3c2)c1C -1.2%
CCCCn1c(N)c(N(CC)C(=O)/C=C/c2ccco2)c(=O)[nH]c1=O 1.1%
COc1ccc(CCNC2=C(Cl)C(=O)N(Cc3ccccc3)C2=O)cc1OC 0.7%
Cc1cc(C)n(-c2ccc3nncn3n2)n1 -4%
C(=N\N1CCN(c2ccccn2)CC1)/C1=C(N2CCOCC2)C(=C/c2ccccc2)/CC1 -0.3%
CC(=O)c1ccc(N2CCN(CC(=O)Nc3ccccc3N3CCOCC3)CC2)cc1 -5.4%
Cc1ccsc1C1C(C#N)=C(N)OC2=C1C(=O)CC(C)C2 (stereo unspecified) -0.4%
COc1ccc(N2C(=O)CC(Sc3n[nH]c(-c4ccc(C)cc4)n3)C2=O)cc1 (stereo unspecified) -5.7%
C=CCNc1nc(Nc2ccc(Cl)cc2)nc(OC)n1 -3%
CCOc1ccc(CCN2C(=O)c3cccnc3C2=O)cc1OCC 2.6%
N#Cc1c(NC(=O)CCCl)sc2c1CCCCC2 0.1%
Cc1ccc(/C(N)=N/OC(=O)COc2ccc(Cl)c(C)c2)cc1 -6.6%
Cc1cc(=O)oc2c1c(C)nn2-c1ccc(Cl)cc1 -6.1%
O=C(CN1CCN(c2ccc(Cl)cc2)CC1)NCc1cccs1 -1.4%
O=C1OC(OC(=O)c2ccccc2Br)C(N2CCOCC2)=C1Cl (stereo unspecified) 4.1%
O=C1CCC/C(=N\NC(=O)NC2CCCCC2)C1 3.6%
CCN1CCN(C(C(=O)NC2CCCC2)c2cc3c(cc2[N+](=O)[O-])OCO3)CC1 (stereo unspecified) -2.4%
C/C(=N\N=C(N)N)c1ccc(Cl)cc1 -5.8%
Cc1cccc(NC(=S)Nc2ccc(Cl)c(Cl)c2)c1 -5.2%
Cc1cccc(C(=O)OCC(=O)Nc2sc3c(c2C#N)CCC3)c1 5.2%
O=C(NNc1c2ccccc2nc2ccccc12)c1cc2ccccc2cc1O 26.1%
O=C(NNc1cc(Cl)ccc1Cl)c1cccnc1Cl -3.3%
O=C(C(=O)N1CCc2ccccc2C1)c1c[nH]c2ccccc12 40.6%
COc1ccc(Cl)cc1NC(=O)CN(C)Cc1ccc(OC)c(OC)c1 2.3%
